From PubChem
In the library only some 19% were active in any assay of this set; here they are far more common.
TDP1 cell noCPT: qHTS for Inhibitors of human tyrosyl-DNA phosphodiesterase 1 (TDP1): qHTS in cells in absence of CPT; hit rate 15% among 420,000; DT40 Tdp1-/- hTDP1 cells, no CPT, ATP luminescence, 48 h; Potency, µM (titrated, usually from 46.2 µM), for the others: top-dose activity change, negative = growth inhibition, actives largely listed as inhibitors; further: potency means the concentration at half of the fitted maximal effect; on the % scale 0 is the no-effect control and ±100 the full control effect; nearly all actives have a fitted effect of over 55% in size
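Chicken DT40 Tdp1-/- cells stably complemented with human TDP1 were seeded at 400 cells/well with DMSO in place of 20 nM camptothecin. After compound pinning, cells grew at least 48 hr at 37 °C; viability read by CellTiter-Glo luminescence.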
S-ASM inh: blocks human secretory acid sphingomyelinase; Potency, µM (top dose mostly 57.5 µM), without a hit: top-dose activity change, negative = inhibition, most hits filed as inhibitors; placental ASM, HMU-PC fluorogenic substrate, 60 min; AID 504937; P17405; hit rate 0.006% among 340,000; further: potency means the concentration at half of the fitted maximal effect
Target sequence (P17405 47-631 limits assumed): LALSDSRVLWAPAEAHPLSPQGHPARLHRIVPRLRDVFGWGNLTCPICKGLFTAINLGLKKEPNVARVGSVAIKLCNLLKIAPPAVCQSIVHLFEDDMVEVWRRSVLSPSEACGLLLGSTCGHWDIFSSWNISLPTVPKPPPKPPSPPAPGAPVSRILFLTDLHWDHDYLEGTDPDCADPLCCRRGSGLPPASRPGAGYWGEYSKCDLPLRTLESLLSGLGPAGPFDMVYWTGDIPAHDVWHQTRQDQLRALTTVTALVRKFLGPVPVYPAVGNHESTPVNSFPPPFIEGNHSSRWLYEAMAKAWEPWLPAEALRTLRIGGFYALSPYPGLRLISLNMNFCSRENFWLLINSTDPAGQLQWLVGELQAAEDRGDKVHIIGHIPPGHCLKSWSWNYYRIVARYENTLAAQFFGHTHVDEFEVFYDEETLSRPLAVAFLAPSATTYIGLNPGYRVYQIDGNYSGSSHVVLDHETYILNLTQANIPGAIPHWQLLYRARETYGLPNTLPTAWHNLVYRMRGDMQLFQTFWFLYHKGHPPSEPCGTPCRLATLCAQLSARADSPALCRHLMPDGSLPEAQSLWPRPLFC
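Human placenta-derived ASM enzyme was preincubated with compound for 10 minutes at room temperature, then given fluorogenic substrate HMU-PC0 (9 uM final) for 60 minutes at 37 °C; a pH 10 stop preceded fluorescence reading at Ex 386/Em 447 nm.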
HepG2 tox: HepG2 cytotoxicity, counter-screen for TGF-b inhibitors; HepG2 CAGA-GFP viability, ATP luminescence, 18 h; Potency, µM (series often up to 46.1 µM), for inactives: at the top dose activity change, negative = cytotoxicity, usual class: cytotoxic; hit rate 0.76% among 410,000; AID 588856; further: potency means the concentration at half of the fitted maximal effect
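HepG2 CAGA-GFP cells (1000/well, DMEM with 1% FBS) received compound, then TGF-beta at 500 pg/mL final, and were incubated 18 hours at 37 degrees C. Viability was read by CellTiter-Glo luminescence. Media-only wells were set as complete cell-killing and DMSO as no toxicity.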
TGFb inhibitor: blocks TGF-b signaling. Potency, µM (series often up to 46.1 µM), without a hit: at the highest dose activity, negative = inhibition, actives largely listed as inhibitors. HepG2 CAGA-GFP TGF-b/SMAD3 reporter, GFP fluorescence, 18 h; TGF-beta stimulated, 500 pg/mL final. hit rate 1.2% among 410,000; further: potency means the concentration at half of the fitted maximal effect; on the % scale 0 is the no-effect control and ±100 the full control effect; nearly all actives have a fitted effect of over 65% in size
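Read-out: total well GFP (ex488/em500-530) summed from mean per-cell fluorescence. Cells: HEPG2 CAGA-GFP, 1% FBS DMEM, 18 h at 37 degrees C with 500 pg/mL final TGF-beta. Unstimulated wells served as the full-inhibition control; stimulated DMSO wells = 0%.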
DT40 TDP1 CPT: growth inhibition of DT40 Tdp1-/-;hTDP1 cells with camptothecin (screen for TDP1 inhibitors). hit rate 12% among 420,000. AID 686979. chicken DT40 Tdp1-/-;hTDP1 cells + 20 nM CPT, ATP luminescence, 48 h. Potency, µM (top dose mostly 46.2 µM), for the others: at the top dose activity change, negative = growth inhibition, usual class: inhibitors; further: potency means the concentration at half of the fitted maximal effect; on the % scale 0 is the no-effect control and ±100 the full control effect; nearly all actives have a fitted effect of over 55% in size
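Chicken DT40 Tdp1-/- cells stably complemented with human TDP1 were seeded at 400 cells/well in medium containing 20 nM camptothecin, exposed to pin-transferred compounds, and grown at 37 °C for at least 48 hr. Viability was read as ATP luminescence.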
IL1B secr inh: blocks inflammasome-driven IL-1 beta release; activity change, % at 57.5 µM; THP-1 LPS/ATP IL-1B secretion, AlphaLISA, 16 h; active compounds read low; hit rate 4.7% among 360,000; in the data active means activity change below about -50%; inconclusive means mostly about -30% to -49%; further: on the % scale 0 is the no-effect control and ±100 the full control effect
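Secreted IL-1B measured by AlphaLISA bead assay after 16 h compound exposure of THP-1 cells; compounds (final up to 57.5 uM) added 1 h before LPS (250 ng/mL) and ATP (1.25 mM) stimulation; lower signal means less secretion.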
Starred values were filed as active, the others as inactive. Unless noted, the call rests on the fitted dose curve; in most records, active means well fitted curve in the direction sought with a large enough effect; inconclusive means small, poorly fitted or top-dose-only effect, or another doubt; inactive means no such curve, though single readings can be large; an effect the other way counts as inactive or inconclusive.

What do the screens show for `COc1ccc(N(C(=O)c2snc(C(N)=O)c2N)C(C(=O)NCc2ccccc2)c2ccc(O)cc2)cc1` (centres undefined)?
TDP1 cell noCPT: 23µM*; S-ASM inh: 98%; HepG2 tox: -37%; TGFb inhibitor: 11%; DT40 TDP1 CPT: inconclusive; IL1B secr inh: -21

What do the screens show for `COCCn1c(=N)c(S(=O)(=O)c2ccc(F)cc2)cc2c(=O)n3cccc(C)c3nc21`?
TDP1 cell noCPT: 8.2µM*; S-ASM inh: 17%; HepG2 tox: 3%; TGFb inhibitor: 11%; DT40 TDP1 CPT: inconclusive; IL1B secr inh: -2

What do the screens show for `Cc1c(NC(=O)c2cc3c(s2)-c2ccccc2OC3)cccc1[N+](=O)[O-]`?
TDP1 cell noCPT: 18µM*; S-ASM inh: 32%; HepG2 tox: -32%; TGFb inhibitor: inconclusive; DT40 TDP1 CPT: inconclusive; IL1B secr inh: -73*

How did COc1ccccc1N1CCN(C(=O)c2ccco2)CC1 do in these assays?
TDP1 cell noCPT: -1%; S-ASM inh: 4%; HepG2 tox: 16%; TGFb inhibitor: 5%; DT40 TDP1 CPT: -4%; IL1B secr inh: -8

Results for O=C(O)c1ccccc1C(=O)NCCCn1ccnc1 ?
TDP1 cell noCPT: 7%; S-ASM inh: 1%; HepG2 tox: 4%; TGFb inhibitor: 7%; DT40 TDP1 CPT: 3%; IL1B secr inh: -3

Results for Cc1ccc(-c2nnc(SC(C)C(=O)NCc3ccco3)n2C)cc1 (centres undefined) ?
TDP1 cell noCPT: -13%; HepG2 tox: -9%; TGFb inhibitor: -12%; DT40 TDP1 CPT: -1%

What do the screens show for `CCC(=O)N1CCCc2cc(S(=O)(=O)N3CCN(c4ncccn4)CC3)ccc21`?
TDP1 cell noCPT: inconclusive; S-ASM inh: -1%; HepG2 tox: -3%; TGFb inhibitor: -5%; DT40 TDP1 CPT: 15µM*; IL1B secr inh: -1

Results for Cc1cccn2c(=O)c3cc(C(=O)NCc4ccco4)c(=N)n(C(C)C)c3nc12 ?
TDP1 cell noCPT: -28%; S-ASM inh: 394%; HepG2 tox: -17%; TGFb inhibitor: 3%; DT40 TDP1 CPT: -26%; IL1B secr inh: -30

How did Cc1cccc(CN2C[C@]34CC[C@@H](C[C@@H]3S2(=O)=O)O4)c1 do in these assays?
TDP1 cell noCPT: 11%; S-ASM inh: 1%; HepG2 tox: 17%; TGFb inhibitor: 4%; DT40 TDP1 CPT: 9%; IL1B secr inh: 22

What do the screens show for `COc1cc(N)c(N)cc1OC`?
TDP1 cell noCPT: inconclusive; HepG2 tox: 7%; TGFb inhibitor: -10%; DT40 TDP1 CPT: inconclusive

What do the screens show for `Cc1cc(OCc2cc(C(=O)N(C)C(C)c3ccccn3)no2)cc(C)c1Cl` (centres undefined)?
TDP1 cell noCPT: inconclusive; S-ASM inh: -1%; HepG2 tox: -23%; TGFb inhibitor: -1%; DT40 TDP1 CPT: 18µM*; IL1B secr inh: -12

How did O=C(NC(=S)NNC(=O)c1cccs1)c1ccccc1 do in these assays?
TDP1 cell noCPT: 15µM*; S-ASM inh: 4%; HepG2 tox: -37%; TGFb inhibitor: -22%; DT40 TDP1 CPT: inconclusive; IL1B secr inh: 84

What do the screens show for `CC(=O)NC(NC(=S)Nc1ccccc1Br)C(Cl)(Cl)Cl` (centres undefined)?
TDP1 cell noCPT: -18%; S-ASM inh: 1%; HepG2 tox: -1%; TGFb inhibitor: -2%; DT40 TDP1 CPT: 31%; IL1B secr inh: -8
